# In the supplement of paper PMC12024529:
# Test system: HEK293 WT BDD-FVIII-Gluc
# Experiment: secreted FVIII-Gluc luciferase Z-score vs DMSO control; higher = more FVIII-Gluc secretion
# Conditions: 5 µM
# Protocol: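 Natural plant-compound library (480 compounds, ST catalogue IDs) screened on HEK293 cells stably expressing WT BDD-FVIII-Gaussia luciferase fusion at 5 µM. Secreted Gluc activity in the medium is given as a Z-score relative to DMSO controls.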
row,Compound,secreted FVIII-Gluc luciferase Z-score
1,O=c1c(O)c(-c2cc(O)c(O)c(O)c2)oc2cc(O)cc(O)c12,0.93
2,COc1cc(CNC(=O)CCCCCCC(C)C)ccc1O,-0.541
3,C=CC(C)(O)CCCC(C)CCCC(C)CCCC(C)C (stereo not given),0.179
4,CC1(C)C=Cc2c(c3ccccc3[nH]c2=O)O1,0.817
5,CC(=O)C1=C(O)C=C2Oc3c(C(C)=O)c(O)c(C)c(O)c3[C@]2(C)C1=O,1.04
6,Cn1c(=O)c2c(ncn2C)n(C)c1=O,-0.0716
7,COc1ccc(-c2oc3cc(OC)c(OC(C)=O)c(OC)c3c(=O)c2OC)cc1OC(C)=O,-0.47
8,O=C1C=CC2=C3c4cc(O)c(O)cc4CC3(O)COC2=C1O (stereo not given),0.729
9,COC(=O)[C@H]1[C@H]2C[C@H]3c4[nH]c5ccccc5c4CCN3C[C@H]2CC[C@@H]1O,-0.252
10,COc1cc2oc(-c3ccccc3)cc(=O)c2cc1OC,0.82
11,O=C(O)CCCCC1CCSS1 (stereo not given),-0.0345
12,O=c1cc(-c2ccc(O)c(O)c2)oc2cc(OC3OC(CO)C(O)C(O)C3O)cc(O)c12 (stereo not given),-0.168
13,Oc1cc2c(cc1O)[C@H]1c3ccc(O)c(O)c3OC[C@@]1(O)C2,0.368
14,COC(=O)[C@@H]1C(O)CCC2CN3CCc4c([nH]c5ccccc45)C3CC21 (stereo not given in full),0.187
15,COc1ccc2c(c1)[C@@]1(C)CCC[C@](C)(CO)C1CC2 (stereo not given in full),0.437
16,C1CCN2CC3CC(CN4CCCC[C@H]34)C2C1 (stereo not given in full),1.22
17,Cc1cc2ccc(=O)oc2cc1OC[C@@H](O)C(C)(C)O,-0.00524
18,C=C(CO)C1Cc2c(ccc3c(=O)c4c(oc23)COc2cc(OC)c(OC)cc2-4)O1 (stereo not given),0.0519
19,CC(=O)[C@H]1CC[C@H]2[C@@H]3CCC4=CC(=O)CC[C@]4(C)[C@H]3CC[C@]12C,0.00749
20,CC(C=CC1=C(C)CCCC1(C)C)=CC=CC(C)=CCO,0.89
